Screening data as filed in PubChem.
VACV mCherry inh = vaccinia inhibition (mCherry reporter); 310,000 compounds, 0.63% hits; Potency, µM (highest dose often 36.5 µM), inactives show at the highest dose activity change, negative = inhibition, hits mostly inhibitors; AID 720579; Vaccinia virus mCherry reporter infection, fluorescence; calls by dose curve; tested in A549 cells; further: potency means the concentration at half of the fitted maximal effect; nearly all actives have a fitted effect of over 35% in size
Sm TGR inh = S. mansoni TGR enzyme inhibition; 360,000 compounds, 3% hits; purified TGR, DTNB reduction, TNB absorbance 405 nm; Potency, µM (top dose mostly 114 µM), for inactives: top-dose activity change, negative = inhibition, usual class: inhibitors; Q962Y6; further: potency means the concentration at half of the fitted maximal effect; nearly all actives have a fitted effect of over 60% in size
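TGR 20 nM + NADPH 100 uM (dispensed conc.), cpd preinc 15 min RT; start with NADPH (500 uM addition) then DTNB (15 mM addition). Kinetic TNB absorbance, 405 nm filter. Four-parameter Hill fit across titration.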
Vaccinia Venus = inhibitors of vaccinia virus (Venus reporter); Vaccinia virus Venus reporter expression, fluorescence; 330,000 compounds, 0.46% hits; Potency, µM (highest dose often 36.5 µM), for inactives: at the top dose activity change, negative = inhibition, most hits filed as inhibitors; calls by dose curve; tested in A549 cells; further: potency means the concentration at half of the fitted maximal effect; nearly all actives have a fitted effect of over 30% in size
HCMV antiviral = human cytomegalovirus inhibition; HFF cells, HCMV-luciferase reporter, 72 h; hits give low values; activity change, negative = inhibition, % at 57.5 µM; 410,000 compounds, 4.5% hits; AID 1259415; in the data active means activity change below about -60%; inconclusive means no clear call, values can overlap the other calls; inactive means above about -39%
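Luciferase read-out from HCMV-luciferase-infected HFFs (MOI 1 PFU/cell) 72 h post infection at 37C; compounds added after 16 h cell attachment; activity normalized between buffer-only basal and Salinomycin (10uM) inhibitor controls.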
HCV inh = blocks hepatitis C virus; Potency, µM (highest dose often 41.8 µM), without a hit: at the highest dose activity change, negative = inhibition, actives largely listed as inhibitors; Huh7.5.1 HCVcc-Cre infection, luciferase reporter, 44 h; 340,000 compounds, 3.4% hits; further: potency means the concentration at half of the fitted maximal effect
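Reporter virus HCVcc-Cre (~0.5 moi) infects cells exposed to compound; seeding density 1,000 cells/well with 4 h settling beforehand. Luminescence, 15 sec read, taken 44 h post-infection following a 15 min RT substrate incubation.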
FMDV antiviral = blocks foot and mouth disease virus; FMDV antiviral cell-based qHTS; 410,000 compounds, 1.2% hits; Potency, µM (series often up to 57.9 µM), for inactives: top-dose activity change, negative = inhibition, most hits filed as inhibitors; calls by dose curve; tested in HEK293T cells; further: read-out not given here; potency means the concentration at half of the fitted maximal effect; nearly all actives have a fitted effect of over 45% in size
* = called active by the depositor; i = inactive; ? = inconclusive; nt = no result given; ! = not active in a repeat; [ ] = remark or other dose. Only some compounds are listed: those with a hit (about 9.3% of all), similar ones and a draw of the others. Unless noted, the call rests on the fitted dose curve; in most records, active means well fitted curve in the direction sought with a large enough effect; inconclusive means small, poorly fitted or top-dose-only effect, or another doubt; inactive means no such curve, though single readings can be large; an effect the other way counts as inactive or inconclusive. On the % scale 0 is the no-effect control and ±100 the full control effect.

SMILES	VACV mCherry inh	Sm TGR inh	Vaccinia Venus	HCMV antiviral	HCV inh	FMDV antiviral
O=C(c1cn[nH]c1)N1CCc2c([nH]c3ccccc23)C1c1c(F)cccc1Cl (stereo not drawn)	10µM*	5.4%	-15.0%	26.3	3.7%	-7.1%
CCC(OC(=O)c1ccc(S(C)(=O)=O)c([N+](=O)[O-])c1)C(=O)NC1C2CC3CC(C2)CC1C3 (stereo not drawn)	nt	nt	nt	-94.6*	nt	39.8µM*
O=c1ncn(-c2cccc([N+](=O)[O-])c2)c2ccccc12	-27.5%[7.34 µM]	nt	?	28.8	15.6%	-16.0%
C=CC[C@H](CC(=O)N(CCO)Cc1ccccc1)C(=O)NC[C@@H](OC(=O)[C@@H](CC=C)Cc1ccc(F)cc1)c1ccccc1	-5.4%	nt	?	41.9	7.94µM*	?
Cc1ccc(-c2c(C(=O)NNC(=S)NCC3CCCO3)csc2C)cc1 (stereo not drawn)	nt	nt	nt	?	12.1%	12.1%
CCOC(=O)CNC(=S)N(Cc1ccc(C)cc1)Cc1ccc(C)o1	-16.1%	-13.8%	-10.4%	-81.6*	11.9%	-8.1%
COC(=O)[C@H]1[C@@H](C)N(CCc2cc(OC)c(OC)c(OC)c2)C(=O)N[C@H]1c1ccccc1	-12.2%	nt	-19.4%	-23.2	22.4µM*	-13.6%
CCOc1cc(C(=S)N2CCOCC2)ccc1OS(=O)(=O)c1ccc(NC(C)=O)cc1	-12.5%	9.7%	-12.2%	-82.8*	7.08µM*	nt
O=C(c1ccc(Br)s1)N(Cc1cccnc1)c1nc2ccc(F)cc2s1	-0.7%	-4.8%	-13.3%	14.1	nt	-5.2%
CS(=O)(=O)N(CCc1ccccc1)CC(=O)N1CCN(Cc2ccccc2)CC1	-5.8%	-2.0%	-21.9%	?	?	?
Cc1c(NC(=O)CN2C(=O)NC(CCc3ccccc3)C2=O)c(=O)n(-c2ccccc2)n1C (stereo not drawn)	i	22.4µM*	-6.1%	19.6	7.4%	-2.1%
CCCCN(CC)Cc1ccc(CNC(=S)Nc2c(C)cc(C)cc2C)o1	i	?	-3.9%	-30.0	-11.6%	-13.5%
O=C1NC(=O)C(=Cc2ccc(OCCOc3ccc([N+](=O)[O-])cc3)cc2)C(=O)N1	-6.7%	15.8µM*	-3.4%	9.6	-0.6%	-15.8%
CC(C)C(=O)NC(c1ccc([N+](=O)[O-])cc1)c1c(O)ccc2ccccc12 (stereo not drawn)	nt	-6.5%	nt	-29.0	-24.3%	?
Cc1ccc(S(=O)(=O)CCc2nnc(NC(=O)CCl)s2)cc1C	-13.8%	5.01µM*	-26.7%	-78.3*	?	-3.7%
CCc1cccc(C)c1NC(=O)CN1CCN(S(=O)(=O)c2ccc(C(C)(C)C)cc2)CC1	?	-13.2%	-19.7%	-19.7	2µM*	-23.8%
O=c1c2ccccc2n(Cc2ccc(Cl)cc2)c(=O)n1Cc1ccco1	nt	-33.4%	-3.8%	-17.9	8.3%	?
CCC(=O)N(C1=C(NC)C(=O)c2ccccc2C1=O)C(C)C	?	-2.9%	?	-78.3*	?	-17.4%
CCOC(=O)c1c(NC(=S)NC(=O)c2ccc(Cn3cc(Cl)cn3)o2)sc2c1CCC(C)C2 (stereo not drawn)	20µM*	0.2%	28.2µM*	-71.0*	?	17.0%
COc1cccc(CN2CCN(S(=O)(=O)c3ccc(Br)cc3)CC2)c1	-2.8%	1.4%	-4.3%	-27.4	-1.4%	nt
O=C(Nc1ccc(S(=O)(=O)Nc2ncccn2)cc1)c1cccc(Cl)c1	9.1%	4.5%	12.6%	14.5	nt	-16.6%
CC(C)N1C(=O)S/C(=C/c2ccc(Sc3nc4ccccc4[nH]3)o2)C1=O	?	-21.9%	?	-84.9*	10µM*	11.2µM*
COc1ccc(C(=O)N/N=C\c2ccoc2)cc1	nt	-25.6%	nt	26.4	24.2%	70.0%
COc1ccc(OC)c(/C=N/NC(=O)c2cc3c(OC)cccc3[nH]2)c1	-11.9%[7.34 µM]	9.8%	-18.4%[7.34 µM]	-16.9	?	-27.0%
COC(=O)CNC(c1ccccc1)c1cc(C)ccc1NC(=O)c1cccc(Cl)c1 (stereo not drawn)	?	0.0%	-15.2%	-18.4	?	-30.1%
SMILES	VACV mCherry inh	Sm TGR inh	Vaccinia Venus	HCMV antiviral	HCV inh	FMDV antiviral
CC(=O)c1ccc(N2CCN(c3ccc(S(=O)(=O)NCCN(C)C)cc3[N+](=O)[O-])CC2)cc1	nt	-32.9%	nt	4.0	?	-3.9%
CCOc1ccc(NC(=O)c2ccc(OCC3CCCO3)cc2)cc1S(=O)(=O)N(CC)CC (stereo not drawn)	-12.0%	-12.1%	-18.3%	0.0	?	?
CSc1nc(N2CCOCC2)c2ccccc2n1	?	5.3%	-6.7%	-35.0	10µM*	3.4%
COc1cc(NC(=O)CNc2cccc(S(=O)(=O)N3CCCC3)c2)cc(OC)c1	nt	-7.8%	nt	-8.0	?	-27.6%
CCc1ccc(NC(=O)C2=CC(c3cccs3)=NS(=O)(=O)N2C)cc1	?	0.4%	-13.1%	-74.6*!	?	-17.2%
O=C1C=C(Nc2ccc(F)cc2)c2ccccc2C1=O	?	-19.8%	-16.9%	34.3	?	?
O=C(NNC(=O)c1ccccc1Br)c1cccs1	i	0.3%	-3.4%	5.6	9.5%	52.2%
COCCOC(=O)C1=C(C)NC(C)=C(C(=O)OC(C)C)[C@@H]1c1cccc([N+](=O)[O-])c1	nt	nt	nt	nt	nt	-12.7%
Cc1ccc(-c2ccc(CCC(=O)O)n2-c2ccc(O)cc2)cc1	-16.2%	25.1µM*	-12.2%	-6.5	25.1%	-9.5%
CC(C)(C)c1ccc(C(=O)NCCOc2ccccc2)cc1	-3.0%	1.8%	-9.8%	?	-2.5%	20µM*
CCOc1ccc(-c2nonc2NC(=O)c2ccco2)cc1OCC	i	-6.2%	-9.6%	27.5	-20.8%	-20.0%
COc1ccc(S(=O)(=O)NCCc2cn3nc(C)c(C)nc3n2)cc1C	nt	44.7µM*	nt	32.3	0.6%	8.3%
CCCn1c(=O)c(C(=O)NCCc2ccc(OC)c(OC)c2)c(O)c2ccccc21	nt	13.2%	nt	11.0	?	-22.7%
COc1cccc(-c2nnc(Nc3nc4c(F)cccc4s3)o2)c1	-11.6%	-7.9%	-25.0%	135.8	3.2%	nt
CCCCCCCCC(c1nc2ccccc2[nH]1)N1CCN=C1c1cc2ccccc2[nH]1 (stereo not drawn)	?	nt	?	-102.8*	nt	-21.5%
O=C(CCc1nnc(Cc2ccc3c(c2)OCO3)o1)NCc1nc2ccccc2s1	nt	28.2µM*	nt	50.8	-13.6%	-4.1%
CCOC(=O)C1=C(C)NC(C)=C(C(=O)OCC)C1C(=O)OC1CCOC1=O (stereo not drawn)	-15.0%	-7.9%	10.8%	-5.2	1.7%	25.0%
